Consider 20 compounds from PubChem BioAssay (NCI).

The panel holds about 79,000 compounds, 15% with a hit somewhere; the sample as a whole holds those more often. A number with no mark means an inactive call. Activity calls are given as the source filed them. No stated cut-off is given here; in the data, active means growth inhibition above about 70%; inactive means the rest. Where a SMILES comes first, the peptide text is derived from it. The star is where a group is joined. OtBu = CC(C)(C)O*

Assay [1] in a line: NCI Yeast Anticancer Drug Screen. Data for the rad50 strain (AID 155).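 Further: 0% = growth of vehicle-only cultures of the same strain.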 The note with it: S. cerevisiae rad50 strain growth inhibition; at 50.0 µM; active compounds read high. In outline: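 Readout: growth inhibition relative to vehicle-treated cultures. Compound exposure was carried out in a genetically defined yeast strain deficient in DNA damage repair.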
Assay [2] can be described thus: NCI Yeast Anticancer Drug Screen. Data for the mec2-1 strain (AID 157). The note with it: S. cerevisiae mec2-1 strain, at 50.0 µM, active compounds read high. An outline of the steps: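 Strain: mec2-1 (DNA repair/cell cycle alteration). Compound exposure, then growth measured; inhibition expressed relative to vehicle.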
Assay [3] in a line: NCI Yeast Anticancer Drug Screen. Data for the sgs1 mgt1 strain (AID 161).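 Further: 0% = growth of cultures given vehicle only.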 The note with it: S. cerevisiae sgs1 mgt1 strain, at 50.0 µM, active compounds read high. In outline: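 Mutant yeast exposed to compound; growth scored against vehicle-only wells.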
A short description of assay [4]: NCI Yeast Anticancer Drug Screen. Data for the cln2 rad14 strain (AID 165).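 Further: 0% = growth equal to vehicle treated cultures.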 The note with it: S. cerevisiae cln2 rad14 strain, at 50.0 µM, active compounds read high. In outline:
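Compounds are applied to the cln2 rad14 yeast strain, and growth is then compared with that of vehicle-treated cultures to give inhibition.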

Assay [5] in a line: NCI Yeast Anticancer Drug Screen. Data for the bub3 strain (AID 167). The note with it: S. cerevisiae bub3 mutant strain, at 50.0 µM, active compounds read high. An outline of the steps:
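Readout: yeast growth inhibition, expressed relative to vehicle-only wells. The test organism is a mutant strain from a panel with lesions in DNA repair or checkpoint genes.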

A short description of assay [6]: NCI Yeast Anticancer Drug Screen. Data for the mlh1 rad18 strain (AID 175). The note with it: S. cerevisiae mlh1 rad18 strain growth inhibition; at 50.0 µM; active compounds read high. An outline of the steps: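 Read-out is yeast growth inhibition, calculated against vehicle-only controls. The compound was applied to a strain engineered with DNA damage repair alterations.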

For `O=C1C(Cl)N(c2ccccc2[N+](=O)[O-])C1c1c[nH]c2ccccc12` (stereo not given), the growth inhibition in assay [1] is -13.6%; in assay [2], -22.6%; in assay [3], 3.65%; in assay [4], -19.9%; in assay [5], -26.2%; in assay [6], -31.7%.
Turning to `CCCCC[N+]1([O-])CCOCC1`, the growth inhibition in assay [1] is 4.05%; in assay [2], -4.1%; in assay [3], -7.1%; in assay [4], -24.4%; in assay [5], -3.1%; in assay [6], 1.05%.
For `COC1=C(C(c2cc(OC)c(OC)c(OC)c2)c2cc3c(cc2OC)OCO3)C(=O)OC1` (stereo not given), the growth inhibition in assay [1] is -18.6%; in assay [2], -5.9%; in assay [3] it was -2.9%; in assay [4] it was 6.25%; in assay [5] it was 1.1%; in assay [6], 13.4%.
Turning to `COc1ccc(N=Nc2c(-c3ccccc3)nn(C(=O)CC(=O)Nc3cccc(Cl)c3)c2-c2ccccc2)cc1`, the growth inhibition in assay [1] was -2.65%; in assay [2], 5.9%; in assay [3], -6.3%; in assay [4], 12.6%; in assay [5] it was 26.3%; in assay [6], -13.5%.
Consider `CCCCc1c2c(nc3c1CCCC3=O)C(=O)CCC2`, for which the growth inhibition in assay [1] is -11.3%; in assay [2] it was -1.95%; in assay [3], -14.7%; in assay [4] it was 2%; in assay [5], -2.45%; in assay [6], -9.15%.
For `Nc1ccc(P(=O)(Nc2ccc3ccccc3c2)Nc2ccc3ccccc3c2)cc1`, the growth inhibition in assay [1] is 83.2% (active); in assay [2], 67.5%; in assay [3], 89.2% (active); in assay [4], 79.9% (active); in assay [5] it was 83.2% (active); in assay [6] it was 91.2% (active).
As for `CC(C)CC(NC(=O)C1CCCN1)C(=O)NC(CC(C)C)C(=O)OC(C)(C)C` (stereo not drawn) (H-Pro-Leu-Leu-OtBu; configuration not given here), the growth inhibition is 30.2% in assay [1]; 26.6% in assay [2]; 29.1% in assay [3]; 19% in assay [4]; -4.15% in assay [5]; 30.9% in assay [6].
With `CC(C)CCCC(C)C1CCC2(C)C3=C(CCC12C)C1(C)CCC(O)C(C)(C)C1CC3=O` (stereo not given), the growth inhibition in assay [1] is -0.35%; in assay [2], -0.5%; in assay [3], -18.6%; in assay [4] it was 1.85%; in assay [5] it was 2.1%; in assay [6] it was -5.45%.
On to `CCN(CC(O)COc1ccc2c(c1)[n+]([O-])nc(N)[n+]2[O-])C(C)=O` (stereo not given), for which the growth inhibition in assay [1] is 46.5%; in assay [2], 38%; in assay [3], 40.3%; in assay [4], 38.9%; in assay [5], 31%; in assay [6], 38.8%.
With `COC(=O)/C=C1/OC(c2ccc(C)cc2C)=CC1=O`, the growth inhibition was 47.8% in assay [1]; 50.7% in assay [2]; 42.5% in assay [3]; 0.8% in assay [4]; 26.6% in assay [5]; 57.1% in assay [6].
`N=C1N=C(N)C(CCCOc2cc(Cl)ccc2Cl)(CCCOc2cc(Cl)ccc2Cl)C(N)=N1`: the growth inhibition is 99% (active) in assay [1]; 95.5% (active) in assay [2]; 97.4% (active) in assay [3]; 98.5% (active) in assay [4]; 98.9% (active) in assay [5]; 98% (active) in assay [6].
Consider `O=[N+]([O-])c1ccc(P(=O)(Nc2ccc(Cl)cc2)Nc2ccc(Cl)cc2)cc1`, for which the growth inhibition in assay [1] is 95.7% (active); in assay [2], 96.8% (active); in assay [3], 95.1% (active); in assay [4], 91.8% (active); in assay [5], 94.8% (active); in assay [6], 97.1% (active).
For the compound `CCOC(=O)C(Nc1cc([N+](=O)[O-])ccc1C(=O)OC)(OC)C(=O)OCC`, the growth inhibition is 13.2% in assay [1]; 15.4% in assay [2]; 34.1% in assay [3]; 0.95% in assay [4]; 1.15% in assay [5]; 27.4% in assay [6].
For the compound `O=c1[nH]c(Nc2ccccc2)nc2c1ncn2CC(O)CSCCO` (stereo not given), the growth inhibition in assay [1] was 16.1%; in assay [2], 13.2%; in assay [3], 26.7%; in assay [4], 8.45%; in assay [5], 10.4%; in assay [6], -27.4%.
For the compound `CC(C)=CC1C(C(=O)Oc2c(Cl)c(Cl)c(Cl)c(Cl)c2Cl)C1(C)C` (stereo not given), the growth inhibition in assay [1] is 12.5%; in assay [2], 6.5%; in assay [3] it was 40.9%; in assay [4], 12.2%; in assay [5], -4.15%; in assay [6], 31.2%.
On to `O=C(Nc1ccc(Cl)cc1[N+](=O)[O-])Oc1ccc(-c2ccccc2)cc1Cl`, for which the growth inhibition in assay [1] is 99.5% (active); in assay [2], 99.7% (active); in assay [3], 99.7% (active); in assay [4], 99% (active); in assay [5] it was 99.4% (active); in assay [6] it was 99.7% (active).
On to `O=C(CCN1CCCC1)c1ccc2ccccc2c1`, for which the growth inhibition in assay [1] is 32.6%; in assay [2], 49.3%; in assay [3] it was 65.9%; in assay [4], 43.6%; in assay [5], 59.4%; in assay [6] it was 21.6%.
Take `O=C1CC23CC(=O)CC2(C1)c1ccccc1C3=O` (stereo not given): the growth inhibition in assay [1] was 11.1%; in assay [2], -11.8%; in assay [3] it was 4.65%; in assay [4] it was 6.2%; in assay [5], 3.05%; in assay [6], 13.7%.
On to `CC1=CC(=O)c2cc(C)ccc2C1=O`, for which the growth inhibition in assay [1] is 6.1%; in assay [2], -15%; in assay [3] it was -8.35%; in assay [4], -32.5%; in assay [5], -2.95%; in assay [6], -3.25%.
Take `CCOC(=O)C(C(=O)OCC)c1cc(-c2cc3ccccc3o2)oc(=O)c1C#N`: the growth inhibition is 47.7% in assay [1]; 20.5% in assay [2]; 10.2% in assay [3]; 15.8% in assay [4]; -4.15% in assay [5]; 30.1% in assay [6].
